TPT1 inhibitor: blocks Candida albicans tRNA 2'-phosphotransferase; recombinant caTPT1, FP RNA substrate dephosphorylation; inhibition, % at 5 µM; hit rate 0.81% among 300,000; AID 1962;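 active = inhibition above the mean of all tested compounds plus 3 SD, set per screening campaign, cut at about 24% in these data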;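 note: plate controls were DMSO alone for no effect and ferristatin control at 100 nM for full effect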
dFosB act: enhances mouse delta FosB homodimer DNA binding; hit rate 0.99% among 340,000; AID 493131; activation, % at 25 µM; purified delta FosB, TAMRA-CDK5 oligo fluorescence polarization; percent of positive-control signal above neutral wells; P13346;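 active = mean activation above about 17%, with every replicate also reaching it, limit read from the data, passing the limit was not always enough; inconclusive = only one of the two conditions met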
Target sequence (P13346 whole entry, looked up): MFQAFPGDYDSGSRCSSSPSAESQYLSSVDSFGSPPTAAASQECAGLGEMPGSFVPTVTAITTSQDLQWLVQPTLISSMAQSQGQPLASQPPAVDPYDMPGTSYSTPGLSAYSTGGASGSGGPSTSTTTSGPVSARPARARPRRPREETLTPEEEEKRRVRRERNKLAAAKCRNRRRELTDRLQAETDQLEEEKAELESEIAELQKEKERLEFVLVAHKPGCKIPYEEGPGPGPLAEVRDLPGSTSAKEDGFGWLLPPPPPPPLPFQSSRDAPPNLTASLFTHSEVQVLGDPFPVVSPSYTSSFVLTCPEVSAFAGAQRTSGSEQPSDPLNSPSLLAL
EBNA-1 inh: blocks EBNA-1 binding to DNA. hit rate 0.34% among 300,000. AID 1950. inhibition, % at 14.8 µM. EBNA-1 DNA binding, fluorescence polarization; in the data active = inhibition above about 28%
Rpn11 block: Rpn11 (human) deubiquitinase inhibition; O00487; human 26S proteasome, Ub4-pepOG fluorescence polarization; 20S core pre-blocked with epoxomicin; inhibition, % at 20 µM; hit rate 0.59% among 360,000;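 active = inhibition at 20 µM, scaled to each plate's controls, above about 33%, limit read from the data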
NR3A LBD binder: NR3A (human) ligand-binding domain modulation | hit rate 2.5% among 340,000 | NR3A LBD differential scanning fluorimetry, Tm shift; 0% = protein alone, 100% = glycine-bound protein | Tm shift relative to glycine control, % at 25 µM;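 active = melting temperature shift of at least 10% of the positive control shift, at one fixed dose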
ZTA DNA inh: ZTA (EBV) inhibition in EBNA-1 counter-screen; ZTA-DNA binding, fluorescence polarization; inhibition, % at 11 µM; hit rate 0.15% among 320,000; P03206; in the data active = inhibition above about 33%
Target sequence (P03206 whole entry, looked up): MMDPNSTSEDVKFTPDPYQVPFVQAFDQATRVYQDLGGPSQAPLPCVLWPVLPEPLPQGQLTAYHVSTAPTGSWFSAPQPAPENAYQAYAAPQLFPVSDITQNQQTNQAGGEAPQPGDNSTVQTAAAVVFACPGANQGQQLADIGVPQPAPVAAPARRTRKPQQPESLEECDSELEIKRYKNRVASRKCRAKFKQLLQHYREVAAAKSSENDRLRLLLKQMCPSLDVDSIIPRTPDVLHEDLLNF
An asterisk follows results filed as active; ? = inconclusive; / = no result shown; + = active, no number. An excerpt weighted towards active compounds, which were near 4.5% of everything screened.

SMILES	TPT1 inhibitor	dFosB act	EBNA-1 inh	Rpn11 block	NR3A LBD binder	ZTA DNA inh
O=C(Nc1ccc(Br)cc1)Nc1ccccc1F	-1	1	-2	-3	5	-3
CS(=O)(=O)c1ccccc1C(=O)Nc1ccc(-c2nc3ccccc3[nH]2)cc1	0	-10	8	2	-6	3
Cn1c(SCC(=O)NC2CCCCC2)nnc1C(F)(F)F	/	/	/	-2	/	/
CCc1ccc(-n2nc3ccc(NC(=O)c4ccc5c(c4)OCO5)cc3n2)cc1	-2	0	3	-1	15*	3
CCCn1nc(C(=O)Nc2ccc(S(=O)(=O)Nc3nccs3)cc2)c2ccccc2c1=O	19	-7	7	5	-2	-16
CCN(CC)C(=O)CSc1nc2c(sc(=S)n2-c2ccccc2)c(=O)n1-c1ccccc1OC	/	-2	/	-10	4	/
CC(C)CCN(CC(=O)NCc1ccc(F)cc1)S(=O)(=O)c1ccccc1F	-1	-8	6	7	-1	13
COc1cc(C(=O)Nc2ccccc2N2CCOCC2)ccc1OCc1c(C)noc1C	2	-3	4	3	12*	-10
CC(C)(C)c1ccc(C(=O)Nc2ccc(S(=O)(=O)Nc3cnc4ccccc4n3)cc2)cc1	-6	4	8	-8	13*	15
O=C(O)c1ccccc1Nc1cc(Cl)c2nonc2c1[N+](=O)[O-]	0	-6	2	-1	1	-2
O=C(CCC1COc2ccccc2O1)Nc1ccc(Cl)cn1 (stereo unspecified)	-5	0	6	0	12*	14
Cc1ccc(NC(=S)N2CCN(c3ccccn3)CC2)cc1C	-2	-2	12	-2	-2	-26
C/C(=N\N=C(/N)SC1CC(=O)N(c2ccc(Br)cc2)C1=O)c1cccs1 (stereo unspecified)	-1	1	14	-12	12*	2
C=CCNC(C(=O)Nc1cccc(OC)c1)c1ccccc1 (stereo unspecified)	1	-12	-10	-8	15*	-9
Cc1c2ccccc2cc(Cc2ccccc2)[n+]1C	1	-1	3	-4	-5	6
CC(=O)c1ccc(N(C(=O)c2csnn2)C(C(=O)NC(C)(C)C)c2cccs2)cc1 (stereo unspecified)	3	-5	-9	0	-1	10
Cc1cc(C)n2nc(C(=O)OCC(=O)Nc3ccc(C)c(S(=O)(=O)N4CCOCC4)c3)nc2n1	/	3	/	-2	-2	/
CC(C)c1cccc(C(C)C)c1OC(=O)[C@H]1OC(C(C)(C)C)=C[C@@H]1c1ccccc1	/	1	/	-4	16*	6
CCC(=O)NNc1ncnc2c1cnn2-c1cccc(C)c1	-1	-4	-2	-6	-3	-8
COC(=O)c1cc(NC(=O)Cc2cc(OC)c(OC)c(OC)c2)cc(C(=O)OC)c1	2	0	-4	-2	-3	5
O=C(Nc1cccc(Cl)c1)c1ccc(F)c(S(=O)(=O)NCc2cccs2)c1	0	-11	-3	-6	13*	8
CCc1ccc(-c2cc(C(=O)NN3CCOCC3)c3ccccc3n2)cc1	-3	-9	-13	5	11*	-17
O=C(N/N=C/c1c[nH]c2ccccc12)c1cccc([N+](=O)[O-])c1	1	-3	-2	-10	25*	18
COC(=O)[C@H](Cc1ccccc1)NC(=O)NCC1CCCO1 (stereo partly specified)	3	-4	-8	-4	14*	2
Cc1ccccc1C(=O)OCC(=O)N(C)c1c(N)n(Cc2ccccc2)c(=O)[nH]c1=O	1	-4	-4	-3	2	10
SMILES	TPT1 inhibitor	dFosB act	EBNA-1 inh	Rpn11 block	NR3A LBD binder	ZTA DNA inh
Cc1ccc(/C=N/Nc2cc(C)nc(N3CCOCC3)n2)cc1	5	-2	3	-1	1	-4
CCCCCCc1cc2cc(C(=O)Nc3ccccc3OC)c(=O)oc2cc1O	-2	-7	5	-3	-12	-1
O=C(COc1ccccc1F)Nc1cc(S(=O)(=O)Nc2cccc(Cl)c2)ccc1O	/	11	/	6	27*	-7
Cc1ccc(NC(=S)N(CCCN2CCCC2)Cc2cccn2Cc2ccc(Cl)cc2)cc1Cl	3	69*	0	3	-2	9
COCCN(C(=O)COC(=O)c1oc2ccc(OC)cc2c1C)c1c(N)n(Cc2ccccc2)c(=O)[nH]c1=O	1	-3	5	5	-3	-2
Cc1cc(S(=O)(=O)N2CCOCC2)ccc1OCC(=O)Nc1cccc(F)c1	-1	-10	-9	2	37*	-10
CCC(=O)Nc1ccc(/C(C)=N\NC(=O)c2ccc(OC)cc2)cc1	-1	2	4	4	19*	5
O=C(/C=C/c1ccccc1)c1ccc(NC2=NCCCS2)cc1	1	4	-14	1	-2	-5
Cc1ccc(/C=N/Nc2cc(C)nc(NCc3ccccc3)n2)cc1	0	55*	4	1	1	-1
COc1ccc2cc(C(=O)Nc3ccccc3)sc(=O)c2c1OC	-4	-4	26	-3	22*	19
Cc1ccc(S(=O)(=O)Nc2nc(-c3ccccc3)cs2)cc1	0	-20	7	2	-4	9
O=C(NCCOCc1ccccc1)C(c1ccccc1)c1ccccc1	1	-7	-2	2	-4	-4
CC(=O)Nc1cccc(NC(=O)c2cc(-c3cccnc3)nc3ccc(Br)cc23)c1	-1	-17	3	4	3	24
CC(C)(CNC(=S)NCCc1ccccc1)CNC(=S)NCCc1ccccc1	/	6	/	1	14*	/
O=C(Nc1ccc(Cl)c(S(=O)(=O)Nc2ccccc2Cl)c1)c1cccs1	-2	-3	12	2	31*	3
COc1ccc(Cl)cc1NC(=O)COC(=O)c1cc(NS(=O)(=O)c2cccs2)ccc1O	-3	-9	11	8	25*	-10
COc1cccc(C2c3cc4c(cc3OC(N3CCCC3)C2C)OCO4)c1O (stereo unspecified)	/	-10	/	19	15*	/
Cc1cccc(CSc2ccc(S(=O)(=O)N3CCCC3)cn2)c1	/	-4	/	-2	0	-2
Cc1ccc(NC(=O)c2cc3c(s2)CCCC3)cc1S(=O)(=O)Nc1ccccc1Cl	-1	-7	-3	6	18*	-11
CC(C)OC(=O)c1sc2nc(-c3ccccc3)ccc2c1N	-4	-1	9	1	4	7
Cn1ncc2c(Nc3ccccc3Br)ncnc21	4	4	-7	-3	14*	-8
COc1ccc(-c2noc(N(C)CC(=O)Nc3cccc(C(F)(F)F)c3)n2)cc1	-3	5	-4	-2	10*	-6

Screening data from PubChem BioAssay.
